Consider twelve compounds from PubChem BioAssay.

The source made the active and inactive calls. Unless noted, how the calls were made is not given here.

Test [1] in a line: resazurin metabolic signal in HepG2 cells – cell-based, resazurin fluorescence, 24 h, PK04 Diversity Set, profiling panel (AID 1172). Further: test concentration not given here. The conditions noted are these: HepG2 viability, higher = more signal. A general note: Alamar Blue is a resazurin reagent that responds to reducing activity.
Test [2] is described as follows: budding yeast growth changes without added modifier – OD600, strain BY4716, 24 h, basal condition, primary screen (AID 1173). The conditions noted are these: S. cerevisiae BY4716 growth, OD600, 24 h; higher = more signal, called active from +8 up or from −8 down.
Test [3] can be described thus: viability profiling in MM1S myeloma cells – cell-based, resazurin fluorescence, basal, 24 h, PK04 Diversity Set, profiling panel (AID 1174).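 Further: MM1S multiple myeloma cell line; test concentration not given here.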 To be noted: higher = more signal, called active from +8 up or from −8 down.
The target in test [4] is Dihydroorotate dehydrogenase (quinone), mitochondrial (Plasmodium falciparum (isolate 3D7)) (UniProt Q08210). As to the kind of experiment: inhibition of P. falciparum DHODH – biochemical, C-terminal His tag, absorbance 600 nm, primary screen (AID 1175).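 Further: recombinant parasite enzyme with a five histidine tag at its C terminus; test concentration not given here.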 To be noted: PfDHODH enzyme, DCIP absorbance 600 nm; higher = more signal, called active from +8 up or from −8 down.
Test [5] is described as follows: inhibition of PAO1 biofilm formation – strain PAO1, LB-PBS medium, absorbance 600 nm, primary screen (AID 1176). Further: test concentration not given here. To be noted: P. aeruginosa PAO1 growth/biofilm, A600, 12 h; higher = more signal.
Test [6] in a line: growth modulation of vineyard yeast isolate – strain RM11-1a, OD600, basal, 24 h, primary screen (AID 1177).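 Further: cultures grown under basal conditions with no added stressor; test concentration not given here.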 The conditions noted are these: S. cerevisiae RM11-1a growth, OD600, 24 h; higher = more signal, called active from +8 up or from −8 down.
Test [7] is described as follows: growth of efflux-deficient E. coli DRC39 – strain DRC39, OD650, 24 h, E. coli filamentation inducers, primary screen (AID 1178).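 Further: growth measured as culture turbidity by optical density at 650 nm; test concentration not given here.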 The conditions noted are these: E. coli DRC39 acrAB, higher = more signal, called active from +8 up or from −8 down.
The nature of test [8]: growth of efflux-deficient E. coli DRC39 – strain DRC39, OD650, 48 h, E. coli filamentation inducers, primary screen (AID 1179).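 Further: screen aims at cell division blockers that make cells filament.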 The conditions noted are these: E. coli DRC39 delta-acrAB growth, higher = more signal, called active from +8 up or from −8 down.
Test [9] can be described thus: viability profiling in RPMI8226 myeloma cells – cell-based, resazurin fluorescence, basal, 24 h, PK04 Diversity Set, profiling panel (AID 1180).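 Further: RPMI8826 multiple myeloma cell line at 5000 cells per well; test concentration not given here.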 To be noted: higher = more signal.
The target in test [10] is E3 ubiquitin-protein ligase XIAP (Homo sapiens) (UniProt P98170). In words: small molecules binding XIAP protein – biophysical, small-molecule microarray, fluorescence 635 nm, primary screen (AID 1181).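 Further: score merges 667 nm emission and signal to noise over triplicate slides.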 To be noted: higher = more signal.
E3 ubiquitin-protein ligase XIAP (Homo sapiens), sequence (P98170 whole entry, looked up): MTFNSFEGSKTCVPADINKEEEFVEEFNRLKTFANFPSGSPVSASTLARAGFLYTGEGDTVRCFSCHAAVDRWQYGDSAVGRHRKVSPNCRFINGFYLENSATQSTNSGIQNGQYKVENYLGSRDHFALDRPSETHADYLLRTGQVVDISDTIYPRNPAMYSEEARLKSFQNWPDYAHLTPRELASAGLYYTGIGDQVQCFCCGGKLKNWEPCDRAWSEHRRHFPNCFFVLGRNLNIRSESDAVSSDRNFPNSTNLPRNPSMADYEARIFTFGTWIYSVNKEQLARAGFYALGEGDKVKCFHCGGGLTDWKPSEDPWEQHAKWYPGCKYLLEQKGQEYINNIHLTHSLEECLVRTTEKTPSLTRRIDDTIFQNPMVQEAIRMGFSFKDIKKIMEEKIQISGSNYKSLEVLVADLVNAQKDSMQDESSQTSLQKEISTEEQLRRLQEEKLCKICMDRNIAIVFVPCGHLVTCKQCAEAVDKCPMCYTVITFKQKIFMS

Dihydroorotate dehydrogenase (quinone), mitochondrial (Plasmodium falciparum (isolate 3D7)), sequence (Q08210 whole entry, looked up): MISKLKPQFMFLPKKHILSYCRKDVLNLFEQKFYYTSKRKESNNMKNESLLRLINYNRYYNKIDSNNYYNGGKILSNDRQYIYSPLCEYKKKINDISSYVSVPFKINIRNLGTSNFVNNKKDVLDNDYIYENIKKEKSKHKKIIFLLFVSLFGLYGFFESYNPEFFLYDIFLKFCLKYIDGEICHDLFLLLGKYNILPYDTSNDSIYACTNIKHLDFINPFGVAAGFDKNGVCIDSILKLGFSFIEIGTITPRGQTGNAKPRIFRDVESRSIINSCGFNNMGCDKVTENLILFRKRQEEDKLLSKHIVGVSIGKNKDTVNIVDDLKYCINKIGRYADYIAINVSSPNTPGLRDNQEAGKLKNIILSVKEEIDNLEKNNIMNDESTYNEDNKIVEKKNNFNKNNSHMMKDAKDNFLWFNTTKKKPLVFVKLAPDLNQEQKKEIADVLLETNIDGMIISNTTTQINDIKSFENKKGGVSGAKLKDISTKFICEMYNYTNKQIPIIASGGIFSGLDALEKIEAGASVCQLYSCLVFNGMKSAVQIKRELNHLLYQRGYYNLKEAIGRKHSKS

Regarding `CN1C2C=C(CCCO)C(C3C(=O)N(C(N)=O)C(=O)C32)C1c1ccc(CN2CCCC2)cc1` (stereo not given), the z-score is -0.163 in test [1]; 0.464 (inactive) in test [2]; -0.508 (inactive) in test [3]; 0.661 (inactive) in test [5]; -0.56 (inactive) in [6]; 0.359 (inactive) in test [7]. Moreover, the z-score in [8] was 0.259 (inactive); in [9], -0.287. Also, the composite z-score was -0.157 (inactive) in [4] and -0.0703 in [10].

On to `CN(C)C(=O)[C@]1(Cc2ccccc2N=[N+]=[N-])N=C(c2ccc(OCCCO)cc2)O[C@@H]1c1ccccc1`, for which the z-score in [1] was 0.0707; in test [2] it was -1.87 (inactive); in test [3], -0.597 (inactive); in test [5], -1.49 (inactive); in test [6], 0.504 (inactive); in test [7], 0.651 (inactive). For the same compound, the values for the z-score in test [8] and in test [9] were 1.15 (inactive) and 0.0542, respectively. The composite z-score in test [4] is 0.209 (inactive); in test [10], -0.141.

Consider `[N-]=[N+]=Nc1ccccc1[C@H]1OC(c2ccc(OCCCO)cc2)=N[C@@]1(Cc1ccccc1)C(=O)O`, for which the z-score in test [1] was 0.615; in test [2], -0.967 (inactive); in test [3] it was -0.149 (inactive); in test [5], 0.631 (inactive); in test [6], 0.222 (inactive); in test [7] it was 0.451 (inactive). The results for the z-score in [8] and in test [9] were 0.534 (inactive) and -0.434, respectively. Further, the figures for the composite z-score in test [4] and in [10] were 1.12 (inactive) and 0.0735, respectively.

Take `C=CCNC(=O)[C@H]1[C@@H]2C(=O)O[C@@H](c3ccccc3)[C@@H](c3ccccc3)N2[C@@H](c2ccccc2OCCO)[C@]12C(=O)Nc1ccc(C#CC3=CCCCC3)cc12`: the z-score in [1] is -2.93; in test [2], 1.97 (inactive); in test [3], -8.87 (active); in test [5], 1.89 (inactive); in test [6] it was 3.11 (inactive); in test [7], -0.639 (inactive). The z-score is -0.0547 (inactive) in test [8] and -7.09 in [9]. Further, the composite z-score in test [4] was 0.266 (inactive); in [10] it was 0.112.

With `O=C1NC(=O)C2C1C=CC(C(O)c1ccccc1)N2Nc1ccc(Cl)cc1Cl` (stereo not given), the z-score in [1] was -2.45; in test [2], -17.3 (active); in test [3], -1.62 (inactive); in test [5], 1.43 (inactive); in [6], -15.4 (active); in test [7], 0.047 (inactive). Besides, the values for the z-score in test [8] and in test [9] were -0.224 (inactive) and -1.55, respectively. In addition, the composite z-score in test [4] is -0.782 (inactive); in test [10], 0.54.

As for `C=CCN(Cc1ccccc1)C(=O)C(c1cccs1)N(CCOCCO)C(=O)/C=C\C(=O)O` (stereo not given), the z-score in [1] is -0.393; in test [2], -1.1 (inactive); in test [3] it was 0.666 (inactive); in test [5], 0.661 (inactive); in test [6] it was -0.947 (inactive); in test [7] it was 0.441 (inactive). Also, the z-score in [8] was 1.05 (inactive); in test [9] it was 0.463. Further, the results for the composite z-score in test [4] and in test [10] were -1.37 (inactive) and 0.223, respectively.

For `CO[C@H]1O[C@H](CO)[C@@H](OC(=O)Nc2ccc(Br)cc2)[C@H](OC(=O)c2cc3ccccc3[nH]2)[C@H]1OC(=O)c1cc2ccccc2[nH]1`, the z-score was -3.36 in [1]; -0.98 (inactive) in test [2]; -2.32 (inactive) in test [3]; 1.16 (inactive) in test [5]; -1.02 (inactive) in [6]; 1.21 (inactive) in test [7]. Further, the z-score in [8] is 1.78 (inactive); in test [9] it was -4.77. Moreover, the results for the composite z-score in test [4] and in test [10] were -1.2 (inactive) and -0.0011, respectively.

`C=CC[C@]1(C(=O)N2CCCCC2)N=C(c2ccc(OCCCO)cc2)O[C@H]1c1ccccc1`: the z-score in test [1] is 1.77; in test [2], -2.06 (inactive); in test [3] it was 0.91 (inactive); in [5], -0.481 (inactive); in test [6] it was 0.646 (inactive); in [7] it was 0.825 (inactive). For the same compound, the z-score in [8] is -0.189 (inactive); in test [9] it was 1.93. Besides, the composite z-score was -0.309 (inactive) in [4] and -0.0563 in test [10].

In the case of `C[C@@]1([C@@H](NC(=O)c2ccccc2)c2ccc(-c3ccccc3)cc2)C[C@H]1C1CCCCC1`, the z-score was -1.32 in [1]; 1.14 (inactive) in test [2]; -1.93 (inactive) in test [3]; 1.57 (inactive) in [5]; 0.0656 (inactive) in test [6]; -1.59 (inactive) in test [7]. For the same compound, the z-score in [8] is -1.17 (inactive); in test [9] it was -0.675. The results for the composite z-score in [4] and in test [10] were -0.712 (inactive) and -0.117, respectively.

With `C=C(/C(=C/C[C@@H](OC(C)=O)c1ccc(OCCO)cc1)c1cnc2ccccc2c1)C(C)C`, the z-score is 1.22 in test [1]; -2.05 (inactive) in test [2]; -0.318 (inactive) in [3]; -0.165 (inactive) in test [5]; -1.87 (inactive) in test [6]; 1.58 (inactive) in [7]. Further, the z-score was 0.79 (inactive) in test [8] and 1.05 in [9]. The composite z-score is -7.29 (inactive) in [4] and 0.287 in [10].

Turning to `OC([C@@H]1CC(c2ccccc2)=NO1)[C@H]1CC(c2ccccc2)=NO1` (stereo not given in full), the z-score in test [1] is 0.447; in [2] it was -1.39 (inactive); in test [3], 0.129 (inactive); in test [5] it was -0.0704 (inactive); in [6], 1.16 (inactive); in test [7], 2.32 (inactive). Moreover, the results for the z-score in test [8] and in test [9] were 1.16 (inactive) and 0.236, respectively. In addition, the results for the composite z-score in [4] and in [10] were -0.543 (inactive) and -0.159, respectively.

Consider `C[C@@H]1ON(c2cccc(C(=O)OC(C)(C)C)c2)[C@H](c2ccc(Br)cc2)[C@H]1C(=O)N1C(=O)OC[C@H]1Cc1ccccc1`, for which the z-score in [1] is 0.0192; in test [2], 0.724 (inactive); in [3] it was 0.433 (inactive); in [5], -0.295 (inactive); in [6], 0.872 (inactive); in test [7], -0.741 (inactive). Further, the results for the z-score in test [8] and in [9] were -0.472 (inactive) and 1.25, respectively. Moreover, the composite z-score in [4] is 1.17 (inactive); in [10], 0.127.
